VLA-4 inh: inhibition in human VLA-4 binding assay, primary screen, VLA-4 allosteric modulator project, MLPCN library, flow cytometry, VLA-4 expressing cells; inhibition, % (about 7 µM as worked out from the volumes in the protocol); Integrin alpha-4 (Homo sapiens), P13612; ligand binding flow cytometry; hit rate 0.2% among 330,000; in the data active = inhibition above about 50%
Target sequence (P13612 whole entry, looked up): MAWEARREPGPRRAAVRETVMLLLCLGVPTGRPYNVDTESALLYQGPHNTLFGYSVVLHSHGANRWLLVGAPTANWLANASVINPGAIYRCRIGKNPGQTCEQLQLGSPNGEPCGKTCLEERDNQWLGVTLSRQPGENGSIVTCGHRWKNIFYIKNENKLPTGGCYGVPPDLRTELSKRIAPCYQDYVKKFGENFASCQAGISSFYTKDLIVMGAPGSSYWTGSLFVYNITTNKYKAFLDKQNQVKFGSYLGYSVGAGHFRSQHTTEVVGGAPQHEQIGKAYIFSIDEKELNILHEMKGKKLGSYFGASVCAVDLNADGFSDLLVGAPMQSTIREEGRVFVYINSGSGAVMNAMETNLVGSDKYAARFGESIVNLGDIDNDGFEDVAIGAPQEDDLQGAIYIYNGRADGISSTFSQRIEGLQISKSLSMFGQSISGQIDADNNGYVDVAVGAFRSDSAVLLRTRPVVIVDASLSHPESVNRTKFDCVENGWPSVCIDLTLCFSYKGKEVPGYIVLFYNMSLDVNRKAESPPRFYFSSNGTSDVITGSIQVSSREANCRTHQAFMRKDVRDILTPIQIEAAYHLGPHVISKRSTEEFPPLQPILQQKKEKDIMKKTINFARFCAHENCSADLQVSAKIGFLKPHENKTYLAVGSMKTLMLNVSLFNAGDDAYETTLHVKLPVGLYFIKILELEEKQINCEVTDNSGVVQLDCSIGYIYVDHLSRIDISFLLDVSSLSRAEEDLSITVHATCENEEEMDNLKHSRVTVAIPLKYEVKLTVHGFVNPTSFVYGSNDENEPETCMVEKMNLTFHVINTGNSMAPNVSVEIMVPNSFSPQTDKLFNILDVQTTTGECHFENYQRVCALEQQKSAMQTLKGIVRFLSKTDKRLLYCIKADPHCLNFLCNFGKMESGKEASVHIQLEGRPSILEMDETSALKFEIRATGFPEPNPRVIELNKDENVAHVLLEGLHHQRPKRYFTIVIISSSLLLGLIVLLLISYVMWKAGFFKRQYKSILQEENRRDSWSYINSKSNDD
Bfl-1 A1 inh: caspase 3/7 activation in MEF A1-2A-BIM cells, primary screen, A1 inhibitor project, cell-based, luminescence, HTS | Caspase-Glo 3/7 luminescence, 3 h; percent of clofoctol response, vehicle zero | caspase activation, % (test concentration not listed) | hit rate 0.066% among 330,000;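 active = over half of replicate activation scores above 10%, or exactly half above 10 with the replicate mean above 10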
Beta2AR agonist: beta2AR agonists driving receptor internalization, primary screen, cell-based, FAP fluorogen, flow cytometry | response, % (no concentration beside the values) | AID 504454, 2011 | Am2.2-beta2AR cells | hit rate 0.43% among 340,000;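 active = response above a set limit, near 3 SD of response in nonfluorescent compounds, cut at about 42% in these data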
GRK2 inh: compounds blocking aptamer binding on GRK2 – biochemical, human GRK2, bead flow cytometry, HTS, primary screen. Beta-adrenergic receptor kinase 1 (Homo sapiens), P25098. FAM-aptamer displacement from GRK2. inhibition of aptamer binding, % at 10 µM. hit rate 0.59% among 330,000. AID 488847, 2010;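 active = inhibition of aptamer binding above 40%, roughly 3 SD of noise, on plates passing a quality check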;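 note: median bead fluorescence of bound FAM aptamer so fluorescent compounds give negative values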
NTR1 agonist: agonists of human NTR1, primary screen, imaging, U2OS cells, beta-arrestin-GFP, high content; NTR1-U2OS beta-arrestin-GFP spot imaging, agonist mode; activation, % at 20 µM; AID 493036, 2011; hit rate 0.17% among 330,000; Neurotensin receptor type 1 (Homo sapiens), P30989;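 active = activation at or above 40% of the spot to cytoplasm intensity ratio, with at least 20 cells analyzed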;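 note: 0% = DMSO without peptide and 100% = 100 nM NTR1 peptide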
VLA-4 allo CP: retest of VLA-4 allosteric modulators, confirmation, cell-based, cherry-picked plates, U937, HUTS-21 LIBS antibody. shares compounds with VLA-4 inh. U937 cells, HUTS-21 LIBS mAb binding, flow cytometry; LDV ligand present at threefold Kd. inhibition, % at 6.7 µM. hit rate 2% among 1,300. AID 2813, 2010; in the data active = inhibition above about 40%;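 note: 0% = ligand without compound and 100% = no ligand background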
* = called active by the depositor; ? = inconclusive; / = no result shown. Shown are actives, neighbours in structure and some others; about 1.3% of the full set was active somewhere.

SMILES	VLA-4 inh	Bfl-1 A1 inh	Beta2AR agonist	GRK2 inh	NTR1 agonist	VLA-4 allo CP
COc1ccc(S(=O)(=O)N2CCCC2)cc1C(=O)O	9	1	-4	0	-2	/
O=C(NC(Cc1ccccc1)C(=O)O)/C(=C/c1ccc([N+](=O)[O-])cc1)NC(=O)c1ccc(Br)o1 (stereo unspecified)	8	1	-16	2	0	/
Cc1cc(C)n(C(C)Sc2ccccc2)n1 (stereo unspecified)	-6	0	-6	1	1	/
OCC1OC(n2cnc3c(NC4CCCCC4)ncnc32)C(O)C1O (stereo unspecified)	-31	-1	-1	1	1	5
O=C(CSc1ccc2nnc(-c3cccc(F)c3)n2n1)NCC1CCCO1 (stereo unspecified)	-2	/	-2	0	2	/
CCOc1ccc(NC(=O)COC(=O)c2c(OC)cccc2OC)cc1	-6	1	-3	6	2	-16
CC(C(=O)N1CCN(Cc2ccc3c(c2)OCO3)CC1)n1cc([N+](=O)[O-])cn1 (stereo unspecified)	6	0	0	1	1	/
Cc1ccc(C(=O)NCC(=O)OCC(=O)N(CC(C)C)c2c(N)n(Cc3ccccc3)c(=O)[nH]c2=O)cc1	3	0	5	4	0	/
CCc1nnc(NC(=O)OCc2ccccc2)s1	57*	0	-4	0	0	-1
C=CCN(CC=C)C(=S)NC(=O)c1ccc(OC)cc1	52*	0	7	1	1	3
COc1ccc(NS(=O)(=O)c2cn(C)cn2)cc1OC	3	1	-2	0	0	/
CCS(=O)(=O)c1nc(S(=O)(=O)c2ccc(C)cc2)c(N2CC(C)CC(C)C2)s1 (stereo unspecified)	6	0	-3	0	6	/
O=C1CCC(C2CCc3cc(O)ccc3C2)C1 (stereo unspecified)	/	/	-3	/	/	/
Cc1ccc(OCc2occc2C(=O)O)cc1	/	/	3	/	/	/
O=C(Nc1ccccc1)c1cc(S(=O)(=O)N2CCCCC2)ccc1N1CCOCC1	19	/	-1	0	0	0
Clc1ccccc1C1Nc2cccc3cccc(c23)N1	15	0	11	0	5	/
O=C(NCc1ccco1)c1cc(S(=O)(=O)N2CCCc3ccccc32)ccc1Cl	14	-1	-2	8	0	/
NC(=O)N/N=C/c1ccc([N+](=O)[O-])o1	21	?	3	5	1	/
C[C@H](NC(=O)c1nc[nH]c1C(=O)N[C@@H](Cc1ccccc1)C(=O)OCc1ccccc1)C(=O)OCc1ccccc1	36	0	-2	0	20	/
COc1ccc(CN(C)C(=O)c2cc(S(=O)(=O)N3CCCCCC3)ccc2OC)cc1OC	-15	0	3	0	1	/
Cc1nn(-c2ccc(Cl)c(Cl)c2)c(=O)c2ccccc12	6	0	-6	1	0	/
COc1ccc(C(=O)N2CCC(C(=O)Nc3ccccc3OC)CC2)cc1	57*	0	-7	0	3	-2
CN(CC(=O)Nc1ccc(Cl)c(C(F)(F)F)c1)C(=O)/C=C/c1cccs1	2	0	2	1	0	/
Cc1cc(C)c(C(=O)CSc2nc3ccccc3c(=O)[nH]2)cc1C	2	1	-6	2	12	/
COCCCNC(=O)/C(C#N)=C/c1ccc(OCC(=O)O)c(OC)c1	2	2	1	44*	1	/
O=C(Cn1cc(C(=O)C2CC2)c2ccccc21)NC1CCCC1	58*	0	-5	3	-2	-4
COc1ccc(N/C=C\C(=O)c2ccc3ccccc3c2)cc1	9	-4	4	3	-1	/
Cc1nnc(NC(=O)CSc2ccc3nnc(-c4cccnc4)n3n2)s1	54*	1	/	2	-1	3

Screens deposited in PubChem BioAssay by several laboratories.
